Measured values as given in PubChem BioAssay.

tested on: XIP peptide (Xip251-270) binding; experiment: XIP fragment 251-270 binding compounds – biochemical, small-molecule microarray, fluorescence 635/667 nm, 0.1 µg/mL protein, primary screen (AID 1182); settings: fluorescent protein binding, 635 nm, higher = more signal, called active from +8 up or from −8 down

Composite z-score, inactive:
COCCOC(=O)N1C(=O)[C@@]2(c3cc(C#CC4=CCCCC4)ccc31)[C@H](C(=O)NC[C@H](O)c1ccccc1)[C@H]1C(=O)O[C@H](c3ccccc3)[C@H](c3ccccc3)N1[C@@H]2c1ccc(OCCO)cc1 -0.361
CCC#CCN(Cc1ccccc1Br)[C@H](/C=C/c1ccccc1)[C@@H](O)Cc1ccccc1 -0.276
C=C(CCCC)/C(=C/C[C@@H](OC(=O)c1ccncc1)c1cccc(OCCO)c1)c1cc(C(=O)OC)ccc1OC 1.33
NC(=O)NCC#Cc1ccc2c(c1)[C@]1(C(=O)N2)[C@H](c2ccccc2OCCO)N2[C@H](c3ccccc3)[C@H](c3ccccc3)OC(=O)[C@H]2[C@@H]1C(=O)N1CCN(c2ncccn2)CC1 0.233
O=C1OCC=C[C@H]2OC34C=CCN(Cc5ccccc5)C(=O)[C@H]3N(CCO)C(=O)[C@@H]4[C@@H]12 (stereo partly specified) -0.132
Cc1ccc(S[C@]2(C(=O)NC(C)C)CC(=O)N(Cc3cc(C(F)(F)F)cc(C(F)(F)F)c3)[C@@H]2c2ccc(CO)cc2I)cc1 0.351
COc1ccc(C(=O)Nc2ccc(CN3C(=O)[C@]4(O[C@H](CCn5cc(CCO)nn5)[C@@H]([Si](C)(C)c5ccc(OC)cc5)[C@@H]4C)c4ccccc43)cc2)cc1 -0.154
COC(=O)[C@@]1(Cc2ccccc2)[C@H]2c3cc(C(=O)N4CCCC4)n(CCN4CNCC4=O)c3C[C@H]2CN1C(=O)c1ccccc1 1.12
CCCNC(=O)[C@@H]1c2ccccc2C(=O)N(C2CCCCC2)[C@H]1c1ccc(CO)cc1 0.521
CC(C)C[C@@H]1NC(=O)[C@H]2C[C@@H](C(=O)NCCCCCC[N+](C)(C)C)[C@@H](c3ccc(O)cc3)N2C1=O 0.28
O=C(NCc1ccccc1)[C@@]1(Cc2ccccc2)COC(c2ccc(OCCCO)cc2)=N1 0.489
C=CCN1C(=O)[C@@]2(Cc3ccccc3)N=C(c3ccc(OCCCO)cc3)O[C@H]2c2ccccc21 1.67
COCCCNC(=O)[C@@H]1c2ccccc2C(=O)N(CC23CC4CC(CC(C4)C2)C3)[C@H]1c1ccc(CO)cc1 0.428
[N-]=[N+]=NCc1ccccc1[C@H]1OC(c2ccc(OCCCO)cc2)=N[C@@]1(Cc1ccccc1N=[N+]=[N-])C(=O)NCc1ccccc1 0.0116
O=C1C2C=CC(C(O)c3ccccc3)N(n3cnnc3)C2C(=O)N1Cc1ccccc1 (stereo unspecified) -0.377
CCCC[C@@H]1C[C@H]1[C@@H](NC(=O)c1ccccc1)c1ccccc1C(F)(F)F 0.715
COc1ccc(CCN2C(=O)[C@@]3(c4ccc([N+](=O)[O-])cc4)CC(=O)N(CC45CC6CC(CC(C6)C4)C5)[C@@H]3c3ccc(CO)cc32)cc1 -0.038
O=C1O[C@@H](c2ccccc2)[C@@H](c2ccccc2)N2[C@@H](c3ccc(OCCO)cc3)[C@]3(C(=O)Nc4ccc(C#CCCO)cc43)[C@@H](C(=O)N3CCN(c4ncccn4)CC3)[C@H]12 0.42
Cc1ccc(S[C@]2(C(=O)NC(C)C)CC(=O)N(C3Cc4ccccc4C3)[C@@H]2c2ccc(CO)cc2)cc1 0.137
O=C1O[C@H](c2ccccc2)[C@H](c2ccccc2)N2[C@H]1[C@@H](C(=O)Nc1nc3ccccc3s1)[C@]1(C(=O)Nc3ccc(C#CC4=CCCCC4)cc31)[C@H]2c1ccccc1OCCO 0.0485
C=CC[C@]1(C(=O)O)N=C(c2ccc(OCCCO)cc2)O[C@H]1c1ccccc1N=[N+]=[N-] 0.718
CCOC(=O)C1=C[C@@H](c2ccccc2)N(S(=O)(=O)c2ccc(C)cc2)[C@H]1c1ccc(F)cc1 0.346
C=CCC(OC(C)=O)[C@@H]1[C@@H](N(Cc2cccc3ccccc23)C(=O)c2ccc(C)cc2)c2cc(OCCCO)ccc2N1C(=O)c1ccc(-c2ccccc2)cc1 (stereo partly specified) -0.115
COc1ccc(-c2cc3c(c(-c4ccccc4)n2)[Si](C(C)C)(C(C)C)O[C@H]3c2ccccc2)cn1 0.64
Cc1ccc(S[C@]2(C(=O)O)CC(=O)N(Cc3cc(C(F)(F)F)cc(C(F)(F)F)c3)[C@@H]2c2ccc(CO)cc2I)cc1 -0.313
O=C1O[C@H](c2ccccc2)[C@H](c2ccccc2)N2[C@H]1[C@@H](C(=O)Nc1nc3ccccc3s1)[C@]1(C(=O)Nc3ccc(C#CC4(O)CCCCCC4)cc31)[C@H]2c1ccc(O)cc1 2.76
O=C1C2C=CC(C(O)C#Cc3ccccc3)N(Nc3ccccc3)C2C(=O)N1c1ccccc1 (stereo unspecified) -0.115
CN1C(=O)C2C=CC(C(O)C3CC=CCC3)N(Nc3ccccc3)C2C1=O (stereo unspecified) 0.769
COCCCNC(=O)[C@@]1(c2ccc([N+](=O)[O-])cc2)CC(=O)N(C2CCCCC2)[C@@H]1c1ccc(CO)cc1 0.516
Cc1ccccc1C(O)C1C=CC2C(=O)N(c3ccccc3)C(=O)C2N1Nc1ccc(C#N)cc1 (stereo unspecified) 3.08
CCOC(=O)C[C@H]1[C@H](OC(=O)Cc2ccc3c(c2)OCO3)[C@@H](NC(=O)c2ccc3ccccc3c2)c2cc(OCCCO)ccc2N1C(=O)Cc1ccc(OC)cc1 1.46
COC(=O)[C@@]1(Cc2ccccc2CN=[N+]=[N-])N=C(c2ccc(OCCCO)cc2)O[C@H]1c1ccccc1N=[N+]=[N-] 0.413
O=C/C=C/c1ccc(/C=C/c2ccccc2)cc1 -0.837
CC(C)NC(=O)[C@@]1(Cc2ccccc2I)c2ccccc2C(=O)N(C2CCCCC2)[C@H]1c1ccc(CO)cc1 1.02
C=CCC(OC(C)=O)[C@@H]1[C@@H](N(Cc2cccc3ccccc23)C(=O)Cc2ccc(F)cc2)c2cc(OCCCO)ccc2N1C(=O)Cc1ccc2ccccc2c1 (stereo partly specified) -0.741
CCCC=C(CCC)[C@@H](NC(=O)c1ccc(C(F)(F)F)cc1)c1ccccc1 0.177
